This test is described as follows: basal HepG2 mitochondrial membrane potential changes, profiling panel, cell-based, JC-1 fluorescence, 24 h, 100 nL compound (AID 1167). Also: test concentration not given here. As to conditions: higher = more signal.
`CCOC(=O)C1=C[C@@H](c2ccccc2)N(S(=O)(=O)c2ccc(C)cc2)[C@H]1c1ccccc1Cl` showed a z-score of 2.6. The value for `COC(=O)c1c2oc(c1C(=O)OC)C(=O)N(Cc1ccccc1)Cc1cn(nn1)C[C@H](Cc1ccccc1)NC(=O)N[C@H](CO)CC2` was 1.9; that for `O=C(CS)NCCCCCNC(=O)[C@@H]1C[C@@H]2C(=O)N3CCC[C@H]3C(=O)N2[C@@H]1c1cccc(OCCO)c1` was 0.266; that for `C=C[C@@H](COC(C)=O)N(C(=O)OC(C)(C)C)S(=O)(=O)c1ccc(Br)cc1` was 0.515. The figure for `COc1cccc(/C=C/C=O)c1` is 1.04; for `COc1ccc(CN(C2=CC[C@@]3(C(N)=O)C(=O)C(Cl)=C(Cl)C(=O)[C@@]3(C#N)C2)S(=O)(=O)c2ccc(Br)cc2)cc1` it is -2.16; for `O=C1O[C@@H](c2ccccc2)[C@@H](c2ccccc2)N2[C@@H](c3ccc(O)cc3)[C@]3(C(=O)Nc4ccc(C#CC5=CCCCC5)cc43)[C@@H](C(=O)NC[C@H](O)c3ccccc3)[C@H]12` it is -2.26. The value for `Cc1ccccc1C(O)C1C=CC2C(=O)N(C)C(=O)C2N1N(c1ccccc1)c1ccccc1` (stereo unspecified) was 0.02; that for `CCOC(=O)[C@H]1[C@@H]2C(=O)N3CCC[C@H]3[C@H](O[Si](C(C)C)(C(C)C)C(C)C)[C@H]2C=C2CCN(S(=O)(=O)c3ccc(C)cc3)C[C@H]21` was 1.51; that for `CC(CO)N1C(=O)[C@@H]2[C@H]3C(=O)OCC=C[C@H]3OC23C=CCN(C(C)(C)C)C(=O)[C@@H]13` (stereo partly specified) was -0.936. Compound `O=C1C2C=CC(C(O)c3ccccc3)N(Nc3ccccc3F)C2C(=O)N1c1ccccc1` (stereo unspecified) gave a z-score of 0.12. The figure for `COCCOC(=O)N1C(=O)[C@@]2(c3cc(C#CC4=CCCCC4)ccc31)[C@H](c1ccc(O)cc1)N1[C@H](c3ccccc3)[C@H](c3ccccc3)OC(=O)[C@H]1[C@@H]2C(=O)N1CCN(c2ncccn2)CC1` is 0.642; for `CC(C)C(=C=CC[C@H](O)c1cccc(OCCO)c1)C[C@H](O)c1cc(Cl)cc(Cl)c1O` it is 0.00345.

Take `O=C(NCc1ccccc1)[C@@H]1c2ccccc2C(=O)N(Cc2ccccc2C(F)(F)F)[C@H]1c1ccc(CO)cc1`: the z-score was determined as 2.36.

As for `CC(C)Cc1ccc(CN2CC[C@@H](NC(=O)Nc3ccccc3)C2)cc1`, the z-score is -2.75. In the case of `CCC(CC)C(O)C1C=CC2C(=O)N(c3ccccc3)C(=O)C2N1Nc1ccc(C(C)C)cc1` (stereo unspecified), the z-score is -1.68.

Values taken from PubChem BioAssay.
